Experimental data: the supplement of paper PMC13380429

Key:
[1] = test system: Vero E6 infected with SARS-CoV-2; assay: morphology score (similarity to uninfected cells); higher = more like uninfected cells; settings: 24 h
[2] = test system: Vero E6 infected with SARS-CoV-2; assay: SARS-CoV-2 infection rate relative to infected DMSO; higher = more infection, active = 60 or less; settings: 24 h

| SMILES | morphology score [1] | SARS-CoV-2 infection rate [2] |
| --- | --- | --- |
| CC(=O)[C@@]1(O)CC[C@H]2[C@@H]3C[C@H](C)C4=CC(=O)C=C[C@]4(C)[C@@]3(F)[C@@H](O)C[C@@]21C [fluorometholone] (10 µM) | 0.02 | 110% (inactive) |
| COc1cc2c(cc1O)CC[C@@H]1[C@@H]2CC[C@]2(C)[C@@H](O)CC[C@@H]12 [2-methoxyestradiol] (0.833333 µM) | 0.00558 | 102% (inactive) |
| CCN1CCN(Cc2ccc(C(=O)Nc3ccc(C)c(Oc4ccc5c(c4)CC(=O)N5)c3)cc2C(F)(F)F)CC1 (0.833333 µM) | 0.0277 | 104% (inactive) |
| CC(C)(C)NCC(O)COc1cccc2[nH]c(=O)[nH]c12 (stereo not given) (10 µM) | 0.0723 | 103% (inactive) |
| O=C(O)c1nn(Cc2ccc(Cl)cc2Cl)c2ccccc12 [lonidamine] (10 µM) | 0.0313 | 110% (inactive) |
| C1=Cc2cccc(OCC3CNCCO3)c2C1 (stereo not given) [indeloxazine] (10 µM) | -0.319 | 106% (inactive) |
| CC(C)c1onc(-c2c(Cl)cccc2Cl)c1COc1ccc(/C=C/c2cccc(C(=O)O)c2)c(Cl)c1 (10 µM) | 0.151 | 96.5% (inactive) |
| O=C(NCc1ccc2c(c1)OCO2)c1c(Cl)cccc1Cl [alda-1] (10 µM) | 0.107 | 104% (inactive) |
| COc1ccc(-c2ccc3c(N4CCOCC4)nc(N4C[C@@H](C)O[C@@H](C)C4)nc3n2)cc1CO (0.833333 µM) | 0.12 | 110% (inactive) |
| CNNCc1ccc(C(=O)NC(C)C)cc1 [procarbazine] (10 µM) | 0.133 | 106% (inactive) |
